rTrxR1 inhibitor = rat TrxR1 inhibition. O89049. recombinant rTrxR1, NADPH fluorescence consumption, selenite substrate. Potency, µM (doses to about 114 µM), actives largely listed as inhibitors. 390,000 compounds, 1% hits; note: nearly all actives have a fitted effect of over 65% in size
Target sequence (O89049 whole entry, looked up): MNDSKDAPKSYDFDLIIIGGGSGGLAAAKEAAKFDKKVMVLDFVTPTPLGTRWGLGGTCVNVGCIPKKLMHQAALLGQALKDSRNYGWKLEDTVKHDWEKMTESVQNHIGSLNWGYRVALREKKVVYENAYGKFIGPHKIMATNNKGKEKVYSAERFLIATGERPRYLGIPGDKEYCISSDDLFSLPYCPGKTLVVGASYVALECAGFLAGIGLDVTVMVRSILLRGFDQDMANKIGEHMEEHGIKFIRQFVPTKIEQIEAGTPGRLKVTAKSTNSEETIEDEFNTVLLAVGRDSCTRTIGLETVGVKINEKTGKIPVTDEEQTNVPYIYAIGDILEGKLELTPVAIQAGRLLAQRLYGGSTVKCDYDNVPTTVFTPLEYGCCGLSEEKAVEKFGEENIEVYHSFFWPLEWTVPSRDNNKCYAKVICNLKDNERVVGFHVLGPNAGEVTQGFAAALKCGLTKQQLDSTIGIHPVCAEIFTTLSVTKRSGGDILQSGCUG
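Rat TrxR1 (90 nM in the dispensed reagent) was pre-reduced with 400 uM NADPH for 5 min at room temperature, then incubated with compound for 15 min. After 400 uM selenite was added, NADPH fluorescence (Ex 340/Em 450 nm) was followed for 8 min.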
RORgamma inh = inhibitors of mouse ROR gamma transcriptional activity; Potency, µM (highest dose often 53.6 µM), most hits filed as inhibitors; P51450; 310,000 compounds, 5.4% hits; Drosophila S2 Gal4-RORgamma UAS-luciferase reporter, 20 h; AID 2551; note: nearly all actives have a fitted effect of over 60% in size
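Read-out: Photinus luciferase luminescence; inhibitors lower reporter signal. Insect Schneider cells with Gal4-ROR gamma fusion under metallothionein promoter, UAS reporter; 700 uM final copper sulfate induction, 20 hr, ambient temperature.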
GALK inhibitor = galactokinase (human) inhibition | Purified GALK, Kinase-Glo residual ATP luminescence | Potency, µM (series often up to 57.5 µM), actives largely listed as inhibitors | 270,000 compounds, 0.007% hits
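Luminescence from leftover ATP (Ultra-Glo luciferase/luciferin) served as read-out after a 1 h room-temperature reaction of 5 nM GALK with 35 uM ATP and 100 uM galactose.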
Coupling enz = coupling enzyme interference in Giardia aldolase counter-screen; activity change, negative = inhibition, % at 58.2 µM, hits read low; AID 2472; coupling enzyme system counterscreen, AmpLite Red fluorescence; 290,000 compounds, 0.67% hits; in the data active = activity change below about -30%
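First, compound is pin-transferred into glyceraldehyde-3-phosphate coupling-enzyme reagent at 57.5 uM final and held 10 min at RT. Next, substrate, coupling system and AmpLite Red are added. After 20 min RT, fluorescence (525/598 nm) is read.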
VP16 counter = counter-screen for ROR gamma inhibitors: Gal4-VP16 reporter. Drosophila S2 Gal4-VP16 UAS-luciferase, luminescence, 20 h. Potency, µM (titrated, usually from 53.6 µM), hits mostly inhibitors. 310,000 compounds, 3.5% hits;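 note: Gal4-VP16 expression switched on by copper sulfate through the metallothionein promoter; nearly all actives have a fitted effect of over 50% in size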
TrxR1 substrate = rat thioredoxin reductase 1 substrate activity. purified TrxR1 substrate turnover, NADPH consumption readout. Potency, µM (top dose mostly 114 µM). 390,000 compounds, 0.01% hits. AID 588456; note: nearly all actives have a fitted effect of over 50% in size
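Rat TrxR1, dispensed at 90 nM, was prereduced with 400 uM NADPH (final) for 5 min at ~22 deg C, then incubated with compound 15 min before 400 uM selenite. A first-read NADPH fluorescence drop versus no-compound background flagged substrates.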
Large screens that a line does not name were inactive. Shown are actives, neighbours in structure and some others; about 5.9% of the full set was active somewhere. Unless noted, calls come from the whole dose curve; as a rule, active = well fitted curve in the direction sought with a large enough effect; inconclusive = small, poorly fitted or top-dose-only effect, or another doubt; inactive = no such curve, though single readings can be large; an effect the other way counts as inactive or inconclusive.

O=C(NC(=S)N1CCCCC1)c1cccnc1	RORgamma inh 0.708µM, VP16 counter 3.16µM
CC1CCc2nc(NC(=O)Cc3cccs3)sc2C1 (stereo not drawn)	RORgamma inh inconclusive, VP16 counter inconclusive
CCOC(=O)c1c(C)oc2c1c(C(c1cccnc1)N1CCOCC1)c(O)c1ccccc12 (stereo not drawn)	rTrxR1 inhibitor 11µM, RORgamma inh inconclusive, Coupling enz -44, VP16 counter inconclusive
O=C(Nc1cccc(NC(=O)c2ccc(Br)o2)n1)c1ccc(Br)o1	rTrxR1 inhibitor 32µM
COc1cc2c(cc1C1NC(=S)NC(C)=C1C(N)=O)CCCC2 (stereo not drawn)	RORgamma inh 2.8µM
CC(C)(C)OC(=O)N/N=C\c1ccc[nH]1	none
Cc1cccc2nc(COc3ccc(-c4ccccc4)cc3)cn12	RORgamma inh 13µM (no result: rTrxR1 inhibitor, TrxR1 substrate)
Cc1ccc(C)n1-c1c(C(=O)NN)cnn1-c1ccccc1	RORgamma inh inconclusive
N#CC1=C(N)SC(N)=C(C#N)C1CCc1ccccc1	rTrxR1 inhibitor inconclusive, RORgamma inh 7.9µM, VP16 counter inconclusive
CCOC(=O)c1sc2nc3c(SCCC#N)cc(C(=O)c4cc(F)ccc4O)cn3c(=O)c2c1C	none
CCOC(=O)CSC(=S)NC(=O)c1ccc(OC)cc1	rTrxR1 inhibitor 22.4µM
COc1ccc(/C(C)=N/NC(=O)CNC(=O)c2cccnc2)c(OC)c1	none
Oc1c(C(Nc2nc3ccccc3s2)c2ccco2)ccc2cccnc12 (stereo not drawn)	rTrxR1 inhibitor inconclusive, RORgamma inh 2.51µM, VP16 counter 5.62µM
NS(=O)(=O)c1ccc(CCNc2ccc(C(F)(F)F)cn2)cc1	none
O=C(Nc1nc2cc3c(cc2s1)OCO3)C1=COCCO1	RORgamma inh 4.5µM, VP16 counter 4µM (no result: GALK inhibitor)
CCCCn1cnc2c(oc3nc4c(cc32)CCCC4)c1=O	RORgamma inh 10µM, VP16 counter inconclusive
Cc1cc(=O)n2nc(N3CCC(C(=O)NCc4ccc(F)cc4)CC3)sc2n1	none (no result: Coupling enz)
CCc1ccc(CNC(=O)CCS(=O)(=O)Cc2ccccc2F)cc1	none
COc1cccc(N(C(=O)CCl)C(C(=O)NCCc2ccccc2)c2cccs2)c1 (stereo not drawn)	rTrxR1 inhibitor 14µM, RORgamma inh 13µM
COc1ccc(CN=Cc2[nH]c3ccc(Br)c(Cl)c3c2O)cc1	rTrxR1 inhibitor inconclusive, RORgamma inh inconclusive, Coupling enz -30
C/C(=N\NC(=O)c1ccncc1)c1cccs1	RORgamma inh inconclusive
S=c1[nH]nc(-c2ccco2)n1/N=C/c1cccc(Cl)c1	RORgamma inh 14µM
S=C(Nc1ccccc1)Nc1ccccc1Br	rTrxR1 inhibitor inconclusive, RORgamma inh inconclusive
CN(N)C(=S)Nc1ccc(F)cc1	none
COc1cccc(OCC(=O)Nc2ccccc2C(=O)Nc2ccc(C(=O)O)cc2)c1	none (no result: Coupling enz)
O=[N+]([O-])c1ccc(O)c(/C=N/NC(=S)Nc2ccc(Cl)cc2Cl)c1	RORgamma inh 2.51µM, VP16 counter 2.51µM (no result: GALK inhibitor)
N#Cc1c(NC(=O)c2ccc(Br)o2)n(-c2ccccc2)c2nc3ccccc3nc12	rTrxR1 inhibitor inconclusive, GALK inhibitor inconclusive, Coupling enz -31
Cc1c(Cl)cccc1NC(=S)Nc1ccccn1	RORgamma inh 1µM, VP16 counter inconclusive
N#CCSc1nc2ccc(N3CCCCC3)cc2c(=O)n1Cc1ccccc1	rTrxR1 inhibitor inconclusive, RORgamma inh 3.5µM, VP16 counter inconclusive
COc1ccccc1N1CCN(C(=O)CN2C(=O)c3cccc4cccc(c34)C2=O)CC1	none
Cc1cc(C)c(-n2c(C)cc(/C=C3/NC(=O)NC3=O)c2C)c(C)c1	none
CC(C)COCc1ccc(O)c2ncccc12	RORgamma inh 0.71µM, VP16 counter 1µM
COc1ccccc1NC(=O)CN(Cc1ccco1)C(=O)c1ccc(-n2nc(C)cc2C)cc1	none
O=C(NC1CCCCC1)N(Cc1nc2ccccc2c(=O)[nH]1)C1CCCC1	none
CC(=O)Nc1nc(N)n(-c2ccccc2)n1	none
O=C(c1ccccc1F)N(Cc1nc2ccccc2c(=O)[nH]1)C1CCCC1	RORgamma inh 2.8µM, VP16 counter 7.9µM
COc1cccc(C(=O)Oc2c(CN3CCOCC3)cc(Cl)c3cccnc23)c1	RORgamma inh 2.82µM, VP16 counter 4.47µM
CCCCCn1c(C(Cc2ccccc2)NC(=O)COC)nc2ccccc21 (stereo not drawn)	RORgamma inh 32µM, VP16 counter inconclusive
O=C(/C=C/c1ccccc1Cl)Nc1cccc(S(=O)(=O)NC2=NCCCCC2)c1	RORgamma inh inconclusive
CCOC(=O)C1CCN(S(=O)(=O)c2cccc(-c3cn4cc(C)ccc4n3)c2)CC1	VP16 counter 17.8µM
Cc1cccc(NC(=S)NC(=O)Cc2ccccc2)c1C	rTrxR1 inhibitor 56.2µM, RORgamma inh 3.98µM, VP16 counter 4.47µM
O=C1C(Nc2ccccc2)=C(N2CCCCC2)C(=O)c2ccccc21	rTrxR1 inhibitor inconclusive, Coupling enz -50
CCN(CC(=O)N1CCCCCC1)S(=O)(=O)c1ccc(C)cc1	none
CCOC(=O)N/N=C/c1cn(CCCOc2ccccc2)c2ccccc12	none
O=C(CN1CCN(c2ncc(C(F)(F)F)cc2Cl)CC1)N1CCN(c2ncc(C(F)(F)F)cc2Cl)CC1	none
CCOc1cc(C2NC(=O)c3c(sc4c3CCN(C)C4)N2)ccc1OC(=O)c1ccc(Br)cc1 (stereo not drawn)	none (no result: RORgamma inh, GALK inhibitor, Coupling enz, VP16 counter)
C/C(=N\Nc1ccccn1)c1ccc(C(C)C)cc1	RORgamma inh 4µM, VP16 counter 11µM
Cc1ccc(/C=N/n2c(-c3cccs3)n[nH]c2=S)cc1	RORgamma inh 2µM, VP16 counter inconclusive
CCOC(=O)c1sc(NNC(=O)c2ccc(C)cc2)nc1C	RORgamma inh 0.794µM, VP16 counter inconclusive
CC(=O)/C(=N\Nc1cccc(Cl)c1)Sc1nnc(-c2ccccc2)n1-c1ccccc1	RORgamma inh 10µM, VP16 counter 11.2µM
CCOc1ccc(-c2noc(CCC(=O)NC3CCCCC3)n2)cc1OC	none
COc1ccc(C2CC(c3ccc(Cl)cc3Cl)Nc3nc(N)nn32)cc1 (stereo not drawn)	RORgamma inh 5.62µM, VP16 counter 4.47µM
CCNc1sc(C(=O)c2cccs2)c(N)c1-c1nc2ccccc2s1	RORgamma inh inconclusive, VP16 counter 7.9µM
O=c1[nH]c2cccnc2n1Cc1ccccc1	none
CC(=O)Oc1cc2c(cc1Cl)C(c1cccs1)CC1(CC(C)(C)NC(=S)N1)O2 (stereo not drawn)	RORgamma inh 10µM, VP16 counter inconclusive
CCOc1ccc(NC(=O)CCCc2cc(-c3ccc(OCC)cc3)on2)cc1	RORgamma inh 0.126µM, VP16 counter 1.26µM

Screening data from PubChem BioAssay.
